Some test systems named below: NCI-H23 lung; NCI-H226 lung; NCI-H322M lung; HOP-62 NSCLC; NCI-H460 lung; HOP-92 NSCLC; NCI-H522 lung; A549/ATCC NSCLC; 786-0 renal; COLO 205 colon.
Holding throughout (assay): NCI-60 one-dose screen, 48 h (100 = growth as untreated, 0 = no growth, -100 = all killed)
Holding throughout (settings): 10 µM unless noted

Compounds without any hit were thinned out: in the full panel of roughly 83,000, 20% have a hit.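 Note: values are percent growth. 100 is the growth of untreated cells, values between 100 and 0 indicate rising inhibition; between -100 and 0 indicates cell death.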 A number with no mark means an inactive call. Calls of active or inactive are those of the source. The calls were made as follows: active = growth percent below 10; inactive = the rest.

`C=CC[N+]1(CC)CCN=C1CCCCCCCCCCCCCCCCC` (stereo not given): the growth in the assay with NCI-H23 lung is -92.9% (active); in the assay with NCI-H226 lung it was -50% (active); in the assay on NCI-H322M lung, 27.8%; in the assay with HOP-62 NSCLC, -95% (active); in the assay on NCI-H460 lung, -100% (active); in the assay with HOP-92 NSCLC, -57.6% (active). The growth in the assay on NCI-H522 lung was -85.2% (active); in the assay with A549/ATCC NSCLC, -92.9% (active); with 786-0 renal, -98.4% (active); in the assay on COLO 205 colon it was -100% (active).
On to `CC1CN(Cc2ccco2)C(=S)N(c2ccccc2)C1=O` (stereo not given), for which the growth with NCI-H23 lung is 108%; in the assay with NCI-H226 lung, 97.3%; in the assay with NCI-H322M lung, 99.4%; in the assay on HOP-62 NSCLC, 88.1%; with NCI-H460 lung, 98.5%; with HOP-92 NSCLC, 92.7%. Besides, the growth in the assay on NCI-H522 lung was 92.9%; with A549/ATCC NSCLC, 110%; in the assay with 786-0 renal, 103%; in the assay with COLO 205 colon it was 128%.
For the compound `C=C1CC[C@@H]2[C@](C)(COC(C)=O)[C@H](OC(C)=O)CC[C@@]2(C)[C@@H]1CC(Nc1ccc(S(=O)(=O)Nc2ccc(Cl)nn2)cc1)C1=CCOC1=O` (stereo not given in full), the growth in the assay on NCI-H23 lung was 58.2%; in the assay with NCI-H226 lung, -10% (active); in the assay with NCI-H322M lung, 57%; with HOP-62 NSCLC, 47.9%; in the assay on NCI-H460 lung, 14.5%; in the assay on HOP-92 NSCLC it was 69.8%. Besides, the growth in the assay with NCI-H522 lung is -34.5% (active); with A549/ATCC NSCLC, 61.6%; with 786-0 renal it was 58.8%; in the assay with COLO 205 colon, 18%.
Take `COc1cnc2c(c1)C(=O)c1c-2n(CCCBr)c(=O)c2cc([N+](=O)[O-])ccc12`: the growth was -5.87% (active) with NCI-H23 lung; -1.66% (active) with NCI-H226 lung; 15.5% in the assay on NCI-H322M lung; 3.86% (active) in the assay on HOP-62 NSCLC; 2.4% (active) with NCI-H460 lung; 26.5% with HOP-92 NSCLC. In addition, the growth in the assay on NCI-H522 lung is -18.4% (active); with A549/ATCC NSCLC, 2.68% (active); with 786-0 renal, 5.26% (active); in the assay on COLO 205 colon it was -26.2% (active).
For the compound `COc1ccc(-c2c(C)noc2-c2ccc(O)cc2O)cc1`, the growth with NCI-H23 lung was 81.4%; in the assay on NCI-H226 lung it was 101%; in the assay on NCI-H322M lung, 94%; in the assay on HOP-62 NSCLC, 118%; in the assay with NCI-H460 lung, 54.3%; in the assay on HOP-92 NSCLC, 104%. Moreover, the growth was 69.5% in the assay with NCI-H522 lung, 75.3% with A549/ATCC NSCLC, 97.9% with 786-0 renal and 121% in the assay with COLO 205 colon.
As for `COc1ccc(OCC(=O)Nc2ccc(-c3nc4ccccc4s3)cc2C)cc1`, the growth in the assay with NCI-H23 lung was 69.3%; with NCI-H226 lung, 51%; in the assay with NCI-H322M lung, 94.7%; with HOP-62 NSCLC, 89.5%; in the assay on NCI-H460 lung, 95.5%; in the assay on HOP-92 NSCLC, 68.4%. The growth in the assay with NCI-H522 lung is 61.6%; in the assay on A549/ATCC NSCLC, 86.2%; in the assay on 786-0 renal, 88.8%; in the assay on COLO 205 colon, 120%.
For the compound `Cc1ccn2c(-c3csc(Nc4cccc(O)c4)n3)c(C)nc2c1`, the growth in the assay with NCI-H23 lung is 25.5%; in the assay on NCI-H226 lung, 35.7%; with NCI-H322M lung, 58.4%; in the assay on HOP-62 NSCLC, 2.98% (active); with NCI-H460 lung it was 13.7%; in the assay with HOP-92 NSCLC it was 52.2%. For the same compound, the growth in the assay on NCI-H522 lung is -17.4% (active); in the assay on A549/ATCC NSCLC, 38.9%; in the assay with 786-0 renal it was 40.1%; in the assay with COLO 205 colon, -87.1% (active).
For `Nc1c(C(=O)Nc2cccc3c2OCCO3)sc2nc3c(cc12)C(=O)CCC3`, the growth in the assay with NCI-H23 lung is 46.4%; with NCI-H226 lung it was 27.9%; with NCI-H322M lung, 45.3%; with HOP-62 NSCLC, 46%; in the assay with NCI-H460 lung it was 8.5% (active); with HOP-92 NSCLC, 107%. In addition, the growth was 2.24% (active) in the assay on NCI-H522 lung, 37.7% in the assay on A549/ATCC NSCLC, 44.5% with 786-0 renal and -3.5% (active) in the assay on COLO 205 colon.
Take `Nc1cccc(NC(=O)C(=O)Nc2cccc(N)c2)c1`: the growth with NCI-H23 lung is 105%; in the assay with NCI-H226 lung, 93.6%; with NCI-H322M lung it was 109%; in the assay with HOP-62 NSCLC, 96.1%; in the assay on NCI-H460 lung it was 117%; in the assay with HOP-92 NSCLC it was 89.8%. Moreover, the growth with NCI-H522 lung was 91.7%; with A549/ATCC NSCLC it was 97.1%; in the assay with 786-0 renal, 68.5%; in the assay with COLO 205 colon, 127%.
Regarding `CC1(C)CC(C(=O)OCCCCCCCCCCC[P+](c2ccccc2)(c2ccccc2)c2ccccc2)C(C)(C)N1O` (stereo not given), the growth in the assay on NCI-H23 lung was -61.1% (active); in the assay on NCI-H226 lung, -65.6% (active); in the assay on NCI-H322M lung it was -20.6% (active); with HOP-62 NSCLC, -45.5% (active); in the assay with NCI-H460 lung, -79.8% (active); in the assay on HOP-92 NSCLC it was -68.8% (active). Moreover, the growth with NCI-H522 lung is -29.4% (active); with A549/ATCC NSCLC, -42.6% (active); in the assay on 786-0 renal, -75.4% (active); in the assay with COLO 205 colon, -79.9% (active).
For `CCOC(=O)C(C#N)C1CCCCC1` (stereo not given), the growth in the assay with NCI-H23 lung was 93.6%; in the assay on NCI-H226 lung, 83.4%; in the assay with NCI-H322M lung, 92.1%; with HOP-62 NSCLC it was 90.4%; with NCI-H460 lung, 123%; in the assay on HOP-92 NSCLC it was 80.7%. The growth with NCI-H522 lung was 96.9%; in the assay with A549/ATCC NSCLC it was 105%; in the assay on 786-0 renal, 105%; in the assay on COLO 205 colon, 127%.
On to `COc1ccc2nc(NC(=O)c3cccnc3Nc3cc(OC)c(OC)c(OC)c3)sc2c1`, for which the growth in the assay with NCI-H23 lung is 22.6%; with NCI-H226 lung it was 10.9%; with NCI-H322M lung, -54.3% (active); in the assay with HOP-62 NSCLC it was 16.7%; with NCI-H460 lung, 0.16% (active); in the assay with HOP-92 NSCLC, -64.6% (active). The growth was 13.3% with NCI-H522 lung, -32.2% (active) in the assay on A549/ATCC NSCLC, -66.9% (active) with 786-0 renal and 123% in the assay on COLO 205 colon.
For `CC(=O)N1CC(Nc2ccc(OC(F)(F)F)cc2)=CC1=O`, the growth in the assay on NCI-H23 lung was 56.8%; with NCI-H226 lung, 67.5%; in the assay on NCI-H322M lung it was 43.3%; in the assay on HOP-62 NSCLC it was 30.2%; in the assay on NCI-H460 lung, 20.6%; in the assay with HOP-92 NSCLC, 50%. The growth in the assay on NCI-H522 lung is 29.3%; in the assay with A549/ATCC NSCLC, 38.9%; with 786-0 renal, 53.6%; with COLO 205 colon, 4.8% (active).
On to `Nc1c(C(=O)Nc2ccccc2Cl)sc2nc3c(cc12)CCCCCC3`, for which the growth with NCI-H23 lung was 72.4%; in the assay on NCI-H226 lung it was 31%; in the assay with NCI-H322M lung, 49.2%; in the assay on HOP-62 NSCLC it was 27%; in the assay with NCI-H460 lung, 30.8%; in the assay with HOP-92 NSCLC it was 39.4%. In addition, the growth is 58% in the assay on NCI-H522 lung, 29% in the assay on A549/ATCC NSCLC, -55.3% (active) in the assay on 786-0 renal and 33.8% with COLO 205 colon.

Source of the values: PubChem BioAssay (NCI).
